Unmarked numbers belong to inactive results.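 Rule for the calls: active = compounds whose dose series gives a full or clear partial fitted curve of increased nuclear translocation; inconclusive = weak partial curve or effect only at the top dose; inactive = no dose-dependent translocation response.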
Potency is the fitted concentration of half-maximal effect.

The target in the assay is Glucocorticoid receptor (Homo sapiens) (UniProt P04150). Description: GR-GFP Redistribution (AID 450). To be noted: U2OS GR-GFP nuclear translocation, laser cytometry, 2 h; series mostly up to 20.6 µM.
Glucocorticoid receptor (Homo sapiens), sequence (P04150 whole entry, looked up): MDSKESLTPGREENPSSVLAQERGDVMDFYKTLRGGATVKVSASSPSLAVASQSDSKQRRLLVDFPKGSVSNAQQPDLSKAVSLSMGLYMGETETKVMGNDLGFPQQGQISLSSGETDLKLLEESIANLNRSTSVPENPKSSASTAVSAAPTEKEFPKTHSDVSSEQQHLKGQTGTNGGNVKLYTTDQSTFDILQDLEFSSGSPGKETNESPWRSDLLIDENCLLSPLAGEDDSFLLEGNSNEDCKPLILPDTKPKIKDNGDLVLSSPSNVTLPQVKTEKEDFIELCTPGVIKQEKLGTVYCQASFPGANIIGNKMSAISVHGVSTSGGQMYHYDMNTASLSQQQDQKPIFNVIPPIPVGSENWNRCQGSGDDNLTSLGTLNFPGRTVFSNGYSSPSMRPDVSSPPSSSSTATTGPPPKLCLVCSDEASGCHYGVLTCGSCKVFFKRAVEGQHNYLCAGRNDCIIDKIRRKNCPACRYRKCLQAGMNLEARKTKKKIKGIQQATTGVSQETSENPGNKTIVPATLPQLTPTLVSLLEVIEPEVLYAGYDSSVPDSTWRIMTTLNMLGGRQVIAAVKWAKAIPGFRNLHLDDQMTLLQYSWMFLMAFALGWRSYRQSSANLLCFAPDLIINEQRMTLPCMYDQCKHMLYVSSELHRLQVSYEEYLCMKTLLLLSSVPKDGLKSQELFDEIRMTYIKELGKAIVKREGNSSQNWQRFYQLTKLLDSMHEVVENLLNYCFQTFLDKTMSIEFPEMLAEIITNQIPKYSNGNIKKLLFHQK
In the case of `Cc1ccc2c(c1)C(CCN)C(=O)N2Cc1ccccc1` (stereo unspecified), the Potency was greater than 20.6 µM.
With `CN(C)c1ccc(C=NCCC2(O)CCOC(C)(C)C2)cc1` (stereo unspecified) the figure was greater than 20.6 µM.
With `CC1(C)CC(=O)C(CCCN2C(=O)c3ccccc3C2=O)C(=O)C1` the figure was greater than 20.6 µM; with `COc1cccc(C(=O)N2CCN(S(=O)(=O)Cc3ccccc3)CC2)c1OC`, greater than 20.6 µM.
With `CCOC(=O)c1cc(CC)sc1NC(=O)C1CC1` the figure was greater than 20.6 µM; with `Cc1ccc(Cn2ncc3c(N4CCOCC4)ncnc32)cc1`, greater than 20.6 µM; with `N#C/C(C(=O)NCc1ccccc1)=C1\SC(CCO)C(=O)N1c1ccccc1` (stereo unspecified), greater than 20.6 µM.
As for `COCCOC(=O)c1c(C)nc(SCC(=O)Nc2ccc(C)cc2)c(C#N)c1-c1ccco1`, the Potency was greater than 20.6 µM.
The result for `c1ccc(OCc2nn3c(-c4ccco4)nnc3s2)cc1` reads greater than 20.6 µM; that for `CCc1ccc(NC(=O)CSC2=C(C#N)C(c3ccco3)C3=C(CCCC3=O)N2)cc1` (stereo unspecified), greater than 20.6 µM.
With `CCCc1cc(=O)oc2c(CN3CCCC3)c(O)ccc12` the figure was greater than 20.6 µM.
With `COc1ccc2[nH]c(C)c(C(=O)CN3CCOCC3)c2c1` the figure was greater than 20.6 µM; with `Clc1ccc2[nH]c3c(NCCCN4CCOCC4)ncnc3c2c1`, greater than 20.6 µM.
For `COc1ccc(-c2ncncc2-c2csc(C)n2)c(O)c1`, the Potency is greater than 20.6 µM.
With `O=C(Nc1ccc(Cl)cn1)C1CCCN1S(=O)(=O)c1ccccc1` (stereo unspecified), the Potency is greater than 20.6 µM.
The result for `N/C(CCCN1CCCCC1)=N/O` reads greater than 20.6 µM.
